In PubChem BioAssay AID690 (Sanford-Burnham Center for Chemical Genomics, 2007):
Hit rate of the full screen: of about 96,000 compounds, about 80 (0.08%) were called active. No rule for the calls is given here. Not all results are given here. Potency and affinity values are given separately.

target: Alkaline phosphatase, placental type (Homo sapiens) (UniProt P05187); assay: PLAP enzyme inhibitors, biochemical, luminescence, HTS (AID 690); details: purified PLAP, luminescent substrate; at 20 µM; stronger effect = higher value
Sequence (P05187 whole entry, looked up): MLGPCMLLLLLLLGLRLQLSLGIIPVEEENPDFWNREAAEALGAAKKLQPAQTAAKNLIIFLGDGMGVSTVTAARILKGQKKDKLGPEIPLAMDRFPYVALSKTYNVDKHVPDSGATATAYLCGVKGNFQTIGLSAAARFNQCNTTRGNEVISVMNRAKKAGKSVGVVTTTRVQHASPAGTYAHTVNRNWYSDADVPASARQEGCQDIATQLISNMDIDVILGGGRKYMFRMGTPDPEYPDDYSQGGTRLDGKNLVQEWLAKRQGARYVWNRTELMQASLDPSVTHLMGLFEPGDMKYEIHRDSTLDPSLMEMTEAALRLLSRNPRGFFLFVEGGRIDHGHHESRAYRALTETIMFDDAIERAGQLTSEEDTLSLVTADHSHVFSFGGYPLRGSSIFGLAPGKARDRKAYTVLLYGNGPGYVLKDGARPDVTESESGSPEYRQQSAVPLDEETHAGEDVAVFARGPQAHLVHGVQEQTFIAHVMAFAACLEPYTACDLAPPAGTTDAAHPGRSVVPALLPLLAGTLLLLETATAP

inhibition, inactive:
Cc1ccc(-c2cc(C(=O)N/N=C\c3cnn(C)c3C)c3ccccc3n2)cc1C -102%
C=CCn1c(SCC(=O)Nc2ccccc2OC)nnc1-c1ccco1 8%
O=C(C1CC1)N1CCN=C1SCc1cccc(C(F)(F)F)c1 3%
CCOCCCNC(=O)C1CCCN1S(=O)(=O)c1ccc(Cl)cc1 (stereo not drawn) 8.4%
C#CC(CC)(CC)NC(=O)c1c(C)noc1C 4.5%
O=C(Cc1cccs1)NCc1ccc(F)cc1 -6%
CN1CCN(c2nc3c(c(=O)n(C)c(=O)n3C)n2CC(=O)C23CC4CC(CC(C4)C2)C3)CC1 -54.5%
O=C1/C(=C/c2cccs2)SC(=S)N1c1ccccc1 12.2%
CCN(CC)c1ccc(N2C(=O)/C(=C/c3cccs3)SC2=S)cc1 3.4%
CC(C)N(CCNS(=O)(=O)c1ccc(Cl)cc1)C(C)C 9.6%
O=C(Nc1ccccc1C(F)(F)F)c1ccc(CN2CCC(Cc3ccccc3)CC2)cc1 -22.3%
Cc1ccc(-c2cc(C(=O)N/N=C/c3c(C)nn(-c4ccccc4)c3C)[nH]n2)cc1 -2.5%
Cc1nn(-c2ccccc2)c(C)c1/C=N/NC(=O)c1cc(C(C)(C)C)[nH]n1 -32%
O=c1[nH]c(CSc2nnc(-c3ccncc3)n2Cc2ccco2)nc2ccccc12 -3.5%
N=c1oc2ccc3ccccc3c2cc1-c1nnc2n1CCCCC2 -35.4%
CC1CCC/C(=N/Nc2ccc([N+](=O)[O-])cc2[N+](=O)[O-])C1 (stereo not drawn) 21.1%
O=[N+]([O-])c1ccc(C2CCCC/C2=N/OCc2ccc(F)cc2)c([N+](=O)[O-])c1 (stereo not drawn) 25.8%
CCN(CC)CCCNC(=O)N[C@@H](Cc1ccccc1)C(=O)O -2.1%
CC(=O)c1c(C(C)=O)c(C)n(-c2ccc(O)cc2)c1C -4.3%
CCCCNC(=O)NC1(C(F)(F)F)Oc2ccccc2O1 -12%
CC(NC(=O)NCc1cccnc1)(C(F)(F)F)C(F)(F)F -6.1%
COCC(C)NC(=O)NC1(C(F)(F)F)Oc2ccc(Cl)cc2O1 (stereo not drawn) 34.9%
O=C(NCc1cccnc1)NC1(C(F)(F)F)Oc2ccccc2O1 12.3%
Cc1nccn1S(=O)(=O)c1ccc(Br)cc1Br -1.1%
OC(CC1CC12c1ccccc1-c1ncccc12)(c1ccccc1)c1ccccc1 (stereo not drawn) -45%
CCCCn1cc(C(=O)c2cc(Br)ccc2O)cc(C#N)c1=O -1.5%
CCCC1CCc2c(c3ccccc3[nH]c2=O)O1 (stereo not drawn) -5%
CC1CCc2c(c3ccccc3[nH]c2=O)O1 (stereo not drawn) 9%
Fc1ccc(CSc2nnc(-c3cnccn3)n2Cc2ccco2)cc1 7.7%
CCCCOC(=O)C(C)Nc1n[nH]c(=O)[nH]c1=O (stereo not drawn) 3.9%
CCCCOC(=O)CNc1n[nH]c(=S)[nH]c1=O -1.8%
CCN1CCN(Cc2nc3c(c(=O)n(C)c(=O)n3C)n2Cc2cccc3ccccc23)CC1 -34.1%
Cc1ccccc1CN(c1ccc(C(=O)N2CCc3ccccc3C2)cc1)S(C)(=O)=O -40.7%
O=C(c1cccs1)c1coc2ccc(O)c(CN3CCOCC3)c12 -1%
Cc1ccc(OCn2c(=O)sc3ccccc32)cc1 -9%
O=c1sc2ccccc2n1CCOc1ccccc1 33.9%
CCOc1ccc(NC(N)=O)cc1OCC 13.6%
O=P(O)(O)c1ccccc1OCCOCCOc1ccccc1P(=O)(O)O 17.4%
O=P(O)(O)c1ccccc1OCCCCCOc1ccccc1P(=O)(O)O 21.2%
CSC1=C(C#N)C(c2ccccc2C)C(C#N)=C(N)N1 (stereo not drawn) 17.9%
O=C(NC(Cc1ccc(F)cc1)C(=O)O)c1ccccc1 (stereo not drawn) -2.2%
Cc1cc(C)n2nc(SCc3nnc(SCc4ccccc4)s3)nc2n1 -20.5%
COC(=O)c1cc(NC(=O)C2COc3ccccc3O2)ccc1Cl (stereo not drawn) 28.8%
Cc1c(NC(=O)C(C)OC(=O)CNC(=O)c2ccccc2)c(=O)n(-c2ccccc2)n1C (stereo not drawn) 5.2%
Cc1ccc(C(=O)CSc2nc3ccccc3c(=O)[nH]2)cc1 -27.5%
CC(C)(C)c1ccc(C(=O)CSc2nc3ccccc3c(=O)[nH]2)cc1 -9.7%
O=C(CSc1n[nH]c(-c2ccccc2)n1)c1ccccc1 -11.7%
O=C(CSc1n[nH]c(-c2ccncc2)n1)c1ccccc1 7.6%
COc1ccc(Cn2c(CCC(=O)Nc3ccc(CC#N)cc3)nc3cccnc32)cc1 11.1%
O=C(C[n+]1ccc(C(=O)N/N=C/c2ccc(O)cc2)cc1)c1ccccc1 23.2%
O=C(C[n+]1ccc(C(=O)N/N=C/c2ccc(OCc3ccccc3)cc2)cc1)c1ccccc1 41.8%
CC(=O)NC1C(=O)N=C(SCC(=O)NC(C)c2ccccc2)NC1=O (stereo not drawn) -18.8%
C=CCNS(=O)(=O)CC12CCC(CC1=O)C2(C)C (stereo not drawn) 4.8%
CCOC(=O)Cc1csc(NC(=O)NC2(C(F)(F)F)Oc3ccc(Cl)cc3O2)n1 (stereo not drawn) 30.3%
O=C(Nc1cc(N2CCOCC2)ncn1)Nc1cccc2ccccc12 14.5%
O=C(NC1(C(F)(F)F)Oc2ccccc2O1)N1CCCC1 -7.5%
O=C(Nc1cc(N2CCOCC2)ncn1)c1ccccc1 1.3%
CC(=O)OC(C)(C)C#CCN1CCCC1 24.5%
CC(=O)N1CCN(C(=S)c2ccc([N+](=O)[O-])cc2)CC1 12.8%
Cc1[nH]c2ccccc2c1C(=O)/C=C/c1ccccc1 10.6%
Cc1[nH]c2ccccc2c1/C=N/n1cnnc1 7.5%
Cc1nn(CC(O)Cn2cnc3c2c(=O)n(C)c(=O)n3C)c(C)c1Br (stereo not drawn) -1.6%
CCOc1cccc(-c2nc(C(N)=O)c3[nH]c(=O)n(-c4cccc(Cl)c4)c3n2)c1O -27.5%
